Data as given in PubChem BioAssay AID1159580 (chemical genetic matrix, 2015).
Values joined by “and” are separate entries in the source; they are usually repeats but may differ in a detail not shown here. Identical values can stand only once. In all, about 5,500 compounds went through this assay and about 2,000 (36%) were called active. Another 18% or so got no clear call; they are omitted. Cut-off read from the data, not from the text of the source: active = normalized growth mostly below about 0.91 (no sharp cut-off); inconclusive = no clear call, values can overlap the other calls; inactive = mostly above about 0.92. The list shows a part of the results.

Assay: chemical genetic growth profiling, strain panel (AID 1159580);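 note: tested at 20 µM; growth read once vehicle control cultures reached saturation at 30 °C; 1 = growth at the plate median or of vehicle wells; lower values mean less growth of the strain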
Conditions: S. cerevisiae deletion strains, growth OD

Measured: normalized growth

O=c1oc2ccccc2c(O)c1Cc1c(O)c2ccccc2oc1=O
inactive: locus YAL013W, strain DEP1, hits give low values 1.01 | locus YAL021C, strain ccr4, hits give low values 0.977 | locus YAL026C, strain drs2, hits give low values 1.03 | locus YAL030W, strain snc1, hits give low values 1.02 | locus YBL061C, strain skt5, hits give low values 1.02 | locus YBR009C, strain hhf1, hits give low values 1.01 | locus YBR021W, strain FUR4, hits give low values 1.01 | locus YBR023C, strain chs3, hits give low values 1.01 | locus YBR171W, strain sec66, hits give low values 1.01 | locus YBR229C, strain ROT2, hits give low values 0.998 | locus YBR231C, strain swc5, hits give low values 1.02 | locus YBR279W, strain paf1, hits give low values 1 | locus YCL011C, strain gbp2, hits give low values 1.02 | locus YCL016C, strain dcc1, hits give low values 1 | locus YCL029C, strain bik1, hits give low values 0.968 | locus YCL069W, strain vba3, hits give low values 1.02 | locus YCR088W, strain abp1, hits give low values 1.02 | locus YDL005C, strain med2, hits give low values 1.04 | locus YDL035C, strain GPR1, hits give low values 1.04 | locus YDL040C, strain nat1, hits give low values 1.03 | locus YDL074C, strain BRE1, hits give low values 1.02 | locus YDL101C, strain DUN1, hits give low values 1.01 | locus YDL185W, strain tfp1, hits give low values 0.962 | locus YDL192W, strain arf1, hits give low values 0.962 | locus YDR001C, strain nth1, hits give low values 1 | locus YDR069C, strain doa4, hits give low values 0.994 | locus YDR101C, strain arx1, hits give low values 0.984 | locus YDR137W, strain rgp1, hits give low values 1.03 | locus YDR159W, strain sac3, hits give low values 0.936 | locus YDR162C, strain NBP2, hits give low values 1.01 | locus YDR195W, strain ref2 1.01 | locus YDR297W, strain sur2, hits give low values 1.01 | locus YDR318W, strain mcm21, hits give low values 0.979 | locus YDR334W, strain swr1, hits give low values 1.04 | locus YDR335W, strain msn5, hits give low values 1.02 | locus YDR388W, hits give low values 0.959 | locus YDR392W, strain spt3, hits give low values 0.919 | locus YDR502C, strain sam2, hits give low values 0.982 | locus YEL003W, strain gim4, hits give low values 1.02 | locus YEL037C, strain rad23, hits give low values 1.03 | locus YEL061C, strain CIN8 (second series), hits give low values 1.03 | locus YEL061C, strain CIN8, hits give low values 0.993 | locus YER015W, strain faa2, hits give low values 1.01 | locus YER016W, strain bim1, hits give low values 1.01 | locus YER110C, hits give low values 0.96 | locus YER111C, strain swi4, hits give low values 1.01 | locus YER155C, strain BEM2 (second series), hits give low values 1.02 | locus YER155C, strain BEM2, hits give low values 0.984 | locus YER167W, strain BCK2, hits give low values 1.01 | locus YFR010W, strain ubp6, hits give low values 1.02 | locus YGL078C, strain dbp3, hits give low values 0.952 | locus YGL086W, strain mad1, hits give low values 0.996 | locus YGL167C, strain pmr1, hits give low values 1.01 | locus YGL173C, strain kem1, hits give low values 1.01 | locus YGL227W, strain vid30, hits give low values 1 | locus YGL240W, strain doc1, hits give low values 0.984 | locus YGL248W, strain PDE1, hits give low values 1.01 | locus YGL253W, strain hxk2, hits give low values 1.02 | locus YGR078C, strain PAC10, hits give low values 1.01 | locus YGR135W, strain pre9, hits give low values 0.959 | locus YGR229C, strain SMI1, hits give low values 1.02 | locus YGR252W, strain gcn5, hits give low values 0.95 | locus YHR013C, strain ard1, hits give low values 1 | locus YHR027C, strain rpn1, hits give low values 1.01 | locus YHR030C, strain SLT2, hits give low values 0.993 and 0.907 | locus YHR079C, strain IRE1 (second series), hits give low values 0.963 | locus YHR079C, strain IRE1, hits give low values 0.917 | locus YHR094C, strain hxt1, hits give low values 0.96 | locus YHR129C, strain ARP1, hits give low values 0.991 | locus YHR142W, strain chs7, hits give low values 1.08 | locus YHR200W, strain rpn10, hits give low values 0.98 | locus YIL066C, strain RNR3, hits give low values 1 | locus YIL073C, strain SPO22, hits give low values 0.979 | locus YIL125W, strain kgd1, hits give low values 0.959 | locus YIR030C, strain dcg1, hits give low values 0.96 | locus YJL092W, strain hpr5, hits give low values 1.01 | locus YJL095W, strain BCK1 (second series), hits give low values 1.01 | locus YJL095W, strain BCK1, hits give low values 0.989 and 0.898 | locus YJL115W, strain asf1, hits give low values 1.01 | locus YJL129C, strain trk1, hits give low values 1 | locus YJL134W, strain LCB3, hits give low values 0.987 | locus YJL154C, strain vps35, hits give low values 1.02 | locus YJL164C, strain tpk1, hits give low values 1.03 | locus YJL166W, strain qcr8, hits give low values 0.995 | locus YJL168C, strain set2, hits give low values 0.953 | locus YJL187C, strain SWE1 (second series), hits give low values 1 | locus YJL187C, strain SWE1, hits give low values 0.991 | locus YJR043C, strain POL32, hits give low values 1.02
